From PubChem BioAssay (Tox21)
Inconclusive results are not listed. Activity calls are given as the source filed them. The call rests on the fitted dose curve; in most records, active means well fitted activation curve with a large enough effect in the repeat runs; inconclusive means weak or mixed curves; inactive means flat fitted curve, though single readings scatter.

Test: A CellTox Green Cytotoxicity Assay to monitor cytotoxicity in HepG2 cells - 24 hour (AID 1224878); further: nearly all actives have a fitted effect of over 45% in size
Settings: CellTox Green fluorescence; series mostly up to 76.8 µM; cytotoxicity: at the top concentration
Outline: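 Fluorescent DNA-binding dye, 600 HepG2 cells/well, 5 h preincubation then compound in DMSO; same plates read at 0–40 h, 37 C.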
On the % scale 0 is the no-effect control and ±100 the full control effect; potency means the concentration at half of the fitted maximal effect.

SMILES | cytotoxicity | Potency
C#CCOC(C(=O)OCCN(C)C)(c1ccccc1)c1ccccc1 | 0.597% [at 35.3 µM] (inactive) | 
Brc1ccccc1 | -0.352% (inactive) | 
C[C@]12CC[C@H]3[C@@H](CCC4=CC(=O)CC[C@@H]43)[C@@H]1CC[C@@H]2OC(=O)CCC1CCCCC1 | 13.7% [at 35.3 µM] (inactive) | 
Cn1sc(Cl)cc1=O | 2.59% (inactive) | 
CC(C)O.CC(C)O.OCCN(CCO)CCO.OCCN(CCO)CCO.[Ti] | -18.6% (inactive) | 
c1ccoc1 | -3.32% (inactive) | 
O=C1c2ccccc2C(=O)C1C(=O)C(c1ccccc1)c1ccccc1 | 2.77% [at 35.3 µM] (inactive) | 
NCC(CC(=O)O)c1ccc(Cl)cc1 (stereo not given) | -3.56% [at 0.29 µM] (inactive) | 
CCOS(C)(=O)=O | -1.11% (inactive) | 
O=C(NCc1cccnc1)Nc1ccc([N+](=O)[O-])cc1 | -0.555% (inactive) | 
Cc1ccccc1CCl | 1.27% (inactive) | 
ClCCCCBr | -14.4% (inactive) | 
COP(=S)(OC)Oc1cc(Cl)c(I)cc1Cl | 0.142% (inactive) | 
Nc1ccc([N+](=O)[O-])cc1[N+](=O)[O-] | -0.759% (inactive) | 
CN1C(=O)NC(=O)C(C)(C2=CCCCC2)C1=O (stereo not given) | -2.67% [at 35.3 µM] (inactive) | 
O=C(CBr)Nc1ccc(Cl)cc1C(=O)c1ccccc1F | 1.78% [at 35.3 µM] (inactive) | 
C=CC(=O)OCC(C)O (stereo not given) | -0.151% (inactive) | 
CC1C(=O)C[C@]2(C(C)C)C[C@H]12 (stereo not given in full) | -10.9% (inactive) | 

SMILES | cytotoxicity | Potency
C=CCC1([C@H](C)CCC)C(=O)NC(=O)NC1=O | 5.15% (inactive) | 
COc1cc(Cl)c(OC)cc1Cl | 23.8% (inactive) | 
CCCCCCCCCCOC(=O)c1ccccc1C(=O)OCCCCCCCCCC | 4.16% (inactive) | 
CCCN(CCC)c1c([N+](=O)[O-])cc(S(C)(=O)=O)cc1[N+](=O)[O-] | -9.55% (inactive) | 
CCc1ccc(C(=O)NN(C(=O)c2cc(C)cc(C)c2)C(C)(C)C)cc1 | -8.42% (inactive) | 
Clc1cc(Cl)c(Cl)c(Cl)c1 | 0.976% (inactive) | 
CC(C)(OO)c1ccccc1 | -5.34% (inactive) | 
Nc1ccc(N=Nc2ccc(-c3ccc(N=Nc4c(S(=O)(=O)O)cc5cc(S(=O)(=O)O)c(N=Nc6ccccc6)c(O)c5c4N)cc3)cc2)c(N)c1 | -15.8% [at 35.3 µM] (inactive) | 
N#Cc1ccc(Cl)cc1 | -14.2% (inactive) | 
CC(=O)C(C)(C)C | -4.57% (inactive) | 
C[N+](C)(C)CCCl | 2% (inactive) | 
CN1C[C@H](CNC(=O)OCc2ccccc2)C[C@@H]2c3cccc4c3c(cn4C)C[C@H]21 |  | 26.8 µM (active)
CCOP(=S)(OCC)SCSCC | 1.44% (inactive) | 
O=C(O)COc1ccc(Cl)cc1 | -20% (inactive) | 
ClCc1cccc(Cl)c1 | -1.44% [at 35.3 µM] (inactive) | 
COCC(C)N(C(=O)CCl)c1c(C)csc1C (stereo not given) | 14.1% (inactive) | 
COC1=CC(=O)O[C@@H](CCc2ccccc2)C1 | -0.507% (inactive) | 
